PubChem BioAssay (NCI)
This is part of a sample that, as a whole, favours compounds with a hit. Of some 83,000 tested, about 20% had one in any assay.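 Compound tested at a single concentration for 48 hours in 96-well plates; a percent growth value below 10 was scored as active.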 A number with no mark means an inactive call. Activity calls are given as the source filed them.

The compounds below were run on ACHN renal (assay: NCI-60 one-dose screen, 48 h (100 = growth as untreated, 0 = no growth, -100 = all killed)). Conditions: 10 µM unless noted.

| Compound | growth |
| --- | --- |
| Nc1cc2ccccc2c(=O)n1NC(=O)c1ccc(I)cc1 | 106% |
| CC(=O)Nc1cccc(Nc2nc(N[C@H]3CCCc4ccccc43)c3ccccc3n2)c1 | 102% |
| CCN(CC)C(=O)N/C(N)=N/c1nc2ccccc2s1 | 50.7% |
| O=C(O)c1cccc(-c2ccc(/C=N/NC(=O)c3[nH]c4ccc(Br)cc4c3-c3ccccc3)o2)c1 | 89.9% |
| NS(=O)(=O)c1ccc(-n2cc(-c3cccc(NC(=O)c4cc(C(F)(F)F)cc(C(F)(F)F)c4)c3)nn2)cc1 | 66.1% |
| C[C@H](Nc1nc(NCCc2ccccc2)nc2ccccc12)c1ccccc1 | -97.2% (active) |
| C(=C\c1cc(/C=C/c2ccccc2)c2ccccc2n1)/c1ccccc1 | 107% |
| C=C1CC[C@@H]2[C@]3(C)COC(c4cn(-c5ccccc5)nc4-c4ccccc4)O[C@@H]3CC[C@@]2(C)[C@@H]1C/C=C1/C(=O)OC[C@H]1O (stereo partly specified) | -95.5% (active) |
| N#Cc1c(-c2cccc3ccccc23)cc(-c2cccc(OCC(=O)O)c2)[nH]c1=O | 100% |
| O=C(/C=C/c1cccc(OCc2ccc(F)cc2)c1)c1nc2ccccc2[nH]1 | 78.9% |
| CCOC(=O)C1=C(N)N(c2ccccc2)C2=C(C(=O)CC(C)(C)C2)C1c1cccc(Cl)c1Cl (stereo unspecified) | 57.9% |
| CC(C)c1ccc2c(N)c(C(=O)Nc3ccc(C(F)(F)F)cn3)sc2n1 | 49% |
| COc1ccc2cc([C@H](C)C(=O)N/N=C/c3ccc(Br)cc3)ccc2c1 | 106% |
| CC(=O)Oc1ccccc1C(=O)[Se]CC(=O)Nc1cccc(C(F)(F)F)c1 | -34.8% (active) |
| COc1ccc(NC(=O)c2sc3nc(C(C)C)ccc3c2N)cc1 | 81.2% |
| CC1=C(C(=O)OCc2ccccc2)C(c2c(O)cc(O)cc2O)n2c(nc3ccccc32)N1 (stereo unspecified) | 46.6% |
| N#Cc1ccc(/C=N/NC(=O)c2[nH]c3ccc(Br)cc3c2-c2ccccc2)o1 | 8.88% (active) |
| CC1=C(C(=O)OC(C)C)C(c2cccc(O)c2)NC(=S)N1 (stereo unspecified) | 98.1% |
| COc1cc(-c2ccc(/C=N/NC(=O)c3[nH]c4ccc(Br)cc4c3-c3ccccc3)s2)cc(OC)c1OC | 75.6% |

| Compound | growth |
| --- | --- |
| COc1cc(/C=C/C(=O)c2nnn(-c3ccc(Cl)cc3)c2C)cc(OC)c1OC | 42.4% |
| CC1=C(C(=O)OCc2ccccc2)C(c2ccc(-n3cncn3)cc2)n2c(nc3ccccc32)N1 (stereo unspecified) | 51.3% |
| COc1cc(-c2cc(-c3cccc(OCC(=O)O)c3)[nH]c(=O)c2C#N)cc(OC)c1OC | 97% |
| CSc1ccc(C(=O)Nc2ccc3nn(/C(C#N)=C/c4ccccn4)nc3c2)cc1 | -96% (active) |
| CSc1ccc(NC(=O)c2ccc3nn(/C(C#N)=C/c4ccccn4)nc3c2)cc1 | -95.3% (active) |
| CC1CCCCN1CCCNC(=O)N/C(N)=N/c1nc2ccccc2s1 (stereo unspecified) | 42.5% |
| O=C(O)c1ccc(-c2ccc(/C=N/NC(=O)c3[nH]c4ccc(Br)cc4c3-c3ccccc3)s2)cc1 | 14.2% |
| CSc1ccccc1NC(=O)c1ccc2nnn(/C(C#N)=C/c3ccccn3)c2c1 | -100% (active) |
| Clc1cccc(Cl)c1/C=C/c1cc(/C=C/c2ccc(Br)cc2)c2ccccc2n1 | 100% |
| C=C1CC[C@@H]2[C@]3(C)COC(c4cn[nH]c4-c4ccc(OC)cc4)O[C@@H]3CC[C@@]2(C)[C@@H]1C/C=C1/C(=O)OCC1O (stereo partly specified) | 3.82% (active) |
| CSc1ccc(C(=O)Nc2ccc3nnn(/C(C#N)=C/c4ccccn4)c3c2)cc1 | -93.2% (active) |
| CC(=O)Nc1cccc(Nc2nccc(N[C@@H](C)c3ccccc3)n2)c1 | 12.7% |
| O=C(N/N=C/c1ccc(-c2ccc(O)cc2)s1)c1[nH]c2ccc(Br)cc2c1-c1ccccc1 | -2.55% (active) |
| COc1cc(CNC(=O)/C=C/c2ccc3c(c2)OCO3)ccc1OCc1cn(-c2cccc(C(F)(F)F)c2)nn1 | 0.888% (active) |
| O=C(O)c1ccc(-c2ccc(/C=N/NC(=O)c3[nH]c4ccc(Br)cc4c3-c3ccccc3)o2)cc1 | 32.5% |
| CCCCOc1ccc(NC(=O)c2sc3nc(C)ccc3c2N)cc1 | -19.3% (active) |
| Cc1ccc2c(N)c(C(=O)Nc3ccc(-c4ccccc4)cc3)sc2n1 | 60.1% |
| COc1ccc2nc(Nc3cccc(NC(=O)c4ccc(CN5CCCN(C)CC5)c(C(F)(F)F)c4)c3)ccc2c1 | -91.5% (active) |
| N#Cc1c(-c2cccnc2)cc(-c2ccc3ccccc3c2)[nH]c1=O | 90.2% |

What follows are compounds tested on CAKI-1 renal in the same assay as above. Conditions: 10 µM unless noted.

| Compound | growth |
| --- | --- |
| Nc1cc2ccccc2c(=O)n1NC(=O)c1ccc(I)cc1 | 83.6% |
| CC(=O)Nc1cccc(Nc2nc(N[C@H]3CCCc4ccccc43)c3ccccc3n2)c1 | 89.5% |
| CCN(CC)C(=O)N/C(N)=N/c1nc2ccccc2s1 | 36.6% |
| O=C(O)c1cccc(-c2ccc(/C=N/NC(=O)c3[nH]c4ccc(Br)cc4c3-c3ccccc3)o2)c1 | 96.4% |
| NS(=O)(=O)c1ccc(-n2cc(-c3cccc(NC(=O)c4cc(C(F)(F)F)cc(C(F)(F)F)c4)c3)nn2)cc1 | 75.3% |
| C[C@H](Nc1nc(NCCc2ccccc2)nc2ccccc12)c1ccccc1 | -85.9% (active) |
| C(=C\c1cc(/C=C/c2ccccc2)c2ccccc2n1)/c1ccccc1 | 94.2% |
| C=C1CC[C@@H]2[C@]3(C)COC(c4cn(-c5ccccc5)nc4-c4ccccc4)O[C@@H]3CC[C@@]2(C)[C@@H]1C/C=C1/C(=O)OC[C@H]1O (stereo partly specified) | -39.7% (active) |
| N#Cc1c(-c2cccc3ccccc23)cc(-c2cccc(OCC(=O)O)c2)[nH]c1=O | 74.2% |
| O=C(/C=C/c1cccc(OCc2ccc(F)cc2)c1)c1nc2ccccc2[nH]1 | 67.3% |
| CCOC(=O)C1=C(N)N(c2ccccc2)C2=C(C(=O)CC(C)(C)C2)C1c1cccc(Cl)c1Cl (stereo unspecified) | 47.4% |
| CC(C)c1ccc2c(N)c(C(=O)Nc3ccc(C(F)(F)F)cn3)sc2n1 | 55.2% |
| COc1ccc2cc([C@H](C)C(=O)N/N=C/c3ccc(Br)cc3)ccc2c1 | 87.2% |
| CC(=O)Oc1ccccc1C(=O)[Se]CC(=O)Nc1cccc(C(F)(F)F)c1 | -74.4% (active) |
| COc1ccc(NC(=O)c2sc3nc(C(C)C)ccc3c2N)cc1 | 80.7% |
| CC1=C(C(=O)OCc2ccccc2)C(c2c(O)cc(O)cc2O)n2c(nc3ccccc32)N1 (stereo unspecified) | 39.4% |
| N#Cc1ccc(/C=N/NC(=O)c2[nH]c3ccc(Br)cc3c2-c2ccccc2)o1 | 26.9% |
| CC1=C(C(=O)OC(C)C)C(c2cccc(O)c2)NC(=S)N1 (stereo unspecified) | 89.9% |
| COc1cc(-c2ccc(/C=N/NC(=O)c3[nH]c4ccc(Br)cc4c3-c3ccccc3)s2)cc(OC)c1OC | 71.6% |

| Compound | growth |
| --- | --- |
| COc1cc(/C=C/C(=O)c2nnn(-c3ccc(Cl)cc3)c2C)cc(OC)c1OC | 43.2% |
| CC1=C(C(=O)OCc2ccccc2)C(c2ccc(-n3cncn3)cc2)n2c(nc3ccccc32)N1 (stereo unspecified) | 42.8% |
| COc1cc(-c2cc(-c3cccc(OCC(=O)O)c3)[nH]c(=O)c2C#N)cc(OC)c1OC | 82.2% |
| CSc1ccc(C(=O)Nc2ccc3nn(/C(C#N)=C/c4ccccn4)nc3c2)cc1 | -42.9% (active) |
| CSc1ccc(NC(=O)c2ccc3nn(/C(C#N)=C/c4ccccn4)nc3c2)cc1 | -90.9% (active) |
| CC1CCCCN1CCCNC(=O)N/C(N)=N/c1nc2ccccc2s1 (stereo unspecified) | 24.6% |
| O=C(O)c1ccc(-c2ccc(/C=N/NC(=O)c3[nH]c4ccc(Br)cc4c3-c3ccccc3)s2)cc1 | 20% |
| CSc1ccccc1NC(=O)c1ccc2nnn(/C(C#N)=C/c3ccccn3)c2c1 | -88.2% (active) |
| Clc1cccc(Cl)c1/C=C/c1cc(/C=C/c2ccc(Br)cc2)c2ccccc2n1 | 73.4% |
| C=C1CC[C@@H]2[C@]3(C)COC(c4cn[nH]c4-c4ccc(OC)cc4)O[C@@H]3CC[C@@]2(C)[C@@H]1C/C=C1/C(=O)OCC1O (stereo partly specified) | -23.4% (active) |
| CSc1ccc(C(=O)Nc2ccc3nnn(/C(C#N)=C/c4ccccn4)c3c2)cc1 | 4.99% (active) |
| CC(=O)Nc1cccc(Nc2nccc(N[C@@H](C)c3ccccc3)n2)c1 | 29% |
| O=C(N/N=C/c1ccc(-c2ccc(O)cc2)s1)c1[nH]c2ccc(Br)cc2c1-c1ccccc1 | 37.2% |
| COc1cc(CNC(=O)/C=C/c2ccc3c(c2)OCO3)ccc1OCc1cn(-c2cccc(C(F)(F)F)c2)nn1 | 6.02% (active) |
| O=C(O)c1ccc(-c2ccc(/C=N/NC(=O)c3[nH]c4ccc(Br)cc4c3-c3ccccc3)o2)cc1 | 38.5% |
| CCCCOc1ccc(NC(=O)c2sc3nc(C)ccc3c2N)cc1 | 26.5% |
| Cc1ccc2c(N)c(C(=O)Nc3ccc(-c4ccccc4)cc3)sc2n1 | 59.4% |
| COc1ccc2nc(Nc3cccc(NC(=O)c4ccc(CN5CCCN(C)CC5)c(C(F)(F)F)c4)c3)ccc2c1 | -65.2% (active) |
| N#Cc1c(-c2cccnc2)cc(-c2ccc3ccccc3c2)[nH]c1=O | 89.7% |
